Data reported in PubChem BioAssay (NCATS).
Records with an inconclusive call do not appear. Calls of active or inactive are those of the source. Unless noted, the call rests on the fitted dose curve; in most records, active means well fitted curve in either direction with a large enough effect (not every such curve was filed as active); inconclusive means small, poorly fitted or top-dose-only effect, or another doubt; inactive means flat fitted curve, though single readings scatter.

Legend:
[1] = target: Lysosomal acid glucosylceramidase (Homo sapiens) (UniProt P04062); assay: Glucocerebrosidase-p2 (AID 348; in the data active means potency below about 10 µM; further: potency means the concentration at half of the fitted maximal effect); conditions: purified GBA, blue fluorogenic substrate, 40 min
Summary of the method: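 Compounds titrated from 0.6 nM upwards against 0.2 nM enzyme in pH 5.9 citric acid/KH2PO4, taurocholate, tween-20; blue fluorogenic substrate 80 uM, 40 min room temperature, stopped and read Ex 365/Em 440 for AC50.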

[2] = AP1 Signaling Pathway (AID 357); conditions: ME-180 AP-1-bla reporter, EGF-induced, beta-lactamase ratio, 5 h; at 7.69 µM (top of the series) unless noted; further: on the % scale 0 is the no-effect control and ±100 the full control effect
Summary of the method: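 ME-180 cells with beta-lactamase reporter under AP-1 response element, stimulated with EC50 EGF; compounds tested in titration series, 5 h at 37 °C. CCF4 substrate added 2.5 h at room temperature; 460/530 nm emission ratio gave %activity and AC50.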

[3] = Stat Signaling Pathway (AID 446); conditions: ME-180 SIE beta-lactamase reporter, IL-6 stimulated, 5 h; at 7.69 µM (top of the series) unless noted;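 further: ME-180 cervical cancer cells given 40 pM IL-6 alongside compound; SIE-controlled beta-lactamase reporter measured as 460/530 nm FRET emission ratio; on the % scale 0 is the no-effect control and ±100 the full control effect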
Summary of the method: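 ME-180 SIE-bla cells; overnight plating; cpd + IL-6 40 pM, 5 h, 37 C; LiveBLAzer 2.5 h RT; 460/530 nm emission ratio. Normalized to 300 pM IL-6 and 125 nM JAK inhibitor controls.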

[4] = target: Glucocorticoid receptor (Homo sapiens) (UniProt P04150); assay: GR-EFC Redistribution (AID 451; calls by dose curve; further: potency means the concentration at half of the fitted maximal effect); conditions: CHO-K1 GR-EFC translocation, beta-gal luminescence, 2 h
Summary of the method: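 CHO-K1 cells expressing nuclear EA and GR-ED fragments of b-gal; compounds titrated up to 46 uM final, 2 h at 37 C. GR nuclear translocation read as complemented b-gal luminescence after 1 h RT detection.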

[5] = target: Mitogen-activated protein kinase 10 (Mus musculus) (UniProt Q61831); assay: JNK3 AlphaScreen Assay (AID 530); conditions: JNK3 lysate, c-Jun phosphorylation; series mostly up to 57.1 µM;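 further: kinase came from lysate of stimulated human HepG2 cells; signal reports phosphorylation of biotinylated GST-cJun 1-79 at Ser73 with 10 µM ATP; on the % scale 0 is the no-effect control and ±100 the full control effect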
Summary of the method: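 Pre-activated (IL-1β/TNFα) JNK3 in HepG2 lysates phosphorylates biotin-GST-cJun(1-79), 10 uM ATP; anti-phospho-cJun(Ser73) AlphaScreen read at room temperature, pH 7.6 Tris buffer. Compounds pre-incubated 15 min as titrations.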

[6] = target: 3',5'-cyclic-AMP phosphodiesterase 4B (Homo sapiens) (UniProt Q07343); assay: qHTS Assay for Inhibitors of PDE-IV (AID 607; active means well fitted activation curve with a large enough effect in the main read-out, with a control signal flat, not every such curve was filed as active; further: % of control where 0% means no effect); conditions: HEK293 ACTOne CNG channel cells, membrane potential fluorescence; series mostly up to 22.9 µM
Summary of the method: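 ACTOne HEK293 cells carry a modified cAMP-gated CNG channel and express endogenous PDE4; plated 1000 cells/well, compounds up to 22.9 uM final. Membrane-potential dye fluorescence (ex 535/em 590) was read; parental cells received 10 uM forskolin + 100 uM RO 20-1724.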

[7] = qHTS Assay for Lipid Storage Modulators (AID 1519; calls by dose curve); conditions: Drosophila S3 cells, BODIPY lipid droplet/cell ratio, laser cytometry, cells loaded with oleic acid; for activity change, negative = inhibition: at 57.5 µM (top of the series)
Summary of the method: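 Cells seeded at 5,000 per well were treated with compounds over a concentration series and loaded with oleic acid (400 uM, as added). Lipid droplet fluorescence (488 nm excitation, 500-530 nm channel) was read by laser-scanning cytometry and normalized to 20 uM Triacsin C.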

[8] = Primary qHTS for small molecule stabilizers of the endoplasmic reticulum resident proteome: Secreted ER Calcium Modulated Protein (SERCaMP) assay (AID 1508630; active means well fitted inhibition curve with a large enough effect; further: on the % scale 0 is the no-effect control and ±100 the full control effect); conditions: SH-SY5Y GLuc-SERCaMP (Gaussia luciferase released on ER calcium loss) secretion, thapsigargin, luminescence; series mostly up to 38.4 µM
Summary of the method: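 GLuc-SERCaMP-expressing SH-SY5Y cells, pretreated 16 h with compound, are challenged with thapsigargin to empty ER calcium stores; after 4 h, coelenterazine is added directly to the medium and luminescence is imaged.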

[9] = NFAT Signaling Pathway (AID 444); conditions: Jurkat NFAT-bla M1, carbachol, beta-lactamase ratio, 5 h; at 7.69 µM (top of the series) unless noted
Summary of the method: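 Jurkat cells with NFAT-driven β-lactamase reporter and co-expressed M1 receptor, stimulated with carbachol (final 1 uM, ~EC50), compound titration, 5 h at 37 °C. CCF4 loaded 1 h at RT; 460/530 nm ratio gave %activity and AC50.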

[10] = measured here: cell count channel max response
[11] = measured here: lipid channel max response

Chain of Lysosomal acid glucosylceramidase (Homo sapiens) (P04062 whole entry, looked up): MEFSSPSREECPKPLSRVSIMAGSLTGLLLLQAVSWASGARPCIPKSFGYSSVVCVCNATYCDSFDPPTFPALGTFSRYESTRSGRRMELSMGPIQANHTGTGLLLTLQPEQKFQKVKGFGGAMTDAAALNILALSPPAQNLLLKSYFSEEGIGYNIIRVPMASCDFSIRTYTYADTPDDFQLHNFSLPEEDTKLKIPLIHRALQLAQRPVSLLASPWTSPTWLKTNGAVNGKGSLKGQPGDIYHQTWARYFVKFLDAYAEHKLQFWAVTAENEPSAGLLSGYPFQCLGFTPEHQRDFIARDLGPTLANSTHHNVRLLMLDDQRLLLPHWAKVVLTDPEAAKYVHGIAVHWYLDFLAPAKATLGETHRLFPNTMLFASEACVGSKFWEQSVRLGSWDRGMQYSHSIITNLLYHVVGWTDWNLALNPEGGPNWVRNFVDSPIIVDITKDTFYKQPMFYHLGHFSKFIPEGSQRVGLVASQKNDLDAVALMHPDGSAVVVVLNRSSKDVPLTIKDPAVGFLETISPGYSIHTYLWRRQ
Chain of Glucocorticoid receptor (Homo sapiens) (P04150 whole entry, looked up, the tested form may be a part): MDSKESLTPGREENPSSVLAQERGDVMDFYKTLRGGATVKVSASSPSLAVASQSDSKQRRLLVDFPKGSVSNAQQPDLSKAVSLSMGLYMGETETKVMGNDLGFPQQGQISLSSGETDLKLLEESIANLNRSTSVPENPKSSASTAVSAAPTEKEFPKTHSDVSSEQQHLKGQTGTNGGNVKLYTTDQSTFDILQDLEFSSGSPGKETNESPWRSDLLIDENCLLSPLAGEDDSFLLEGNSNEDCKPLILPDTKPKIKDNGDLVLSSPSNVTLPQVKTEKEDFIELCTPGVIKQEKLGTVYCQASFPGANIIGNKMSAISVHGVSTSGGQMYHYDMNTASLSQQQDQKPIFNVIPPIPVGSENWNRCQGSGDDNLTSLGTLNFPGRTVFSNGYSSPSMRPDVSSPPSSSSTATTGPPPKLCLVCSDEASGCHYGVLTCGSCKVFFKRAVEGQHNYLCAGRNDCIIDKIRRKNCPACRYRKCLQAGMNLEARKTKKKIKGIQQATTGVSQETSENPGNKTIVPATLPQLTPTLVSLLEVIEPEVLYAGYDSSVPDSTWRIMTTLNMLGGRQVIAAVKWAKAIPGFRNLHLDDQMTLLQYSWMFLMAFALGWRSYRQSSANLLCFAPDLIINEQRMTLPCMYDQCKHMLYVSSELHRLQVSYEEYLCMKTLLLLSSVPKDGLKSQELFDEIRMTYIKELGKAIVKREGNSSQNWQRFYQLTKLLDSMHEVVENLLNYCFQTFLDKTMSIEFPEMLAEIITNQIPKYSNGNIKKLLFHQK
Chain of 3',5'-cyclic-AMP phosphodiesterase 4B (Homo sapiens) (Q07343 whole entry, looked up): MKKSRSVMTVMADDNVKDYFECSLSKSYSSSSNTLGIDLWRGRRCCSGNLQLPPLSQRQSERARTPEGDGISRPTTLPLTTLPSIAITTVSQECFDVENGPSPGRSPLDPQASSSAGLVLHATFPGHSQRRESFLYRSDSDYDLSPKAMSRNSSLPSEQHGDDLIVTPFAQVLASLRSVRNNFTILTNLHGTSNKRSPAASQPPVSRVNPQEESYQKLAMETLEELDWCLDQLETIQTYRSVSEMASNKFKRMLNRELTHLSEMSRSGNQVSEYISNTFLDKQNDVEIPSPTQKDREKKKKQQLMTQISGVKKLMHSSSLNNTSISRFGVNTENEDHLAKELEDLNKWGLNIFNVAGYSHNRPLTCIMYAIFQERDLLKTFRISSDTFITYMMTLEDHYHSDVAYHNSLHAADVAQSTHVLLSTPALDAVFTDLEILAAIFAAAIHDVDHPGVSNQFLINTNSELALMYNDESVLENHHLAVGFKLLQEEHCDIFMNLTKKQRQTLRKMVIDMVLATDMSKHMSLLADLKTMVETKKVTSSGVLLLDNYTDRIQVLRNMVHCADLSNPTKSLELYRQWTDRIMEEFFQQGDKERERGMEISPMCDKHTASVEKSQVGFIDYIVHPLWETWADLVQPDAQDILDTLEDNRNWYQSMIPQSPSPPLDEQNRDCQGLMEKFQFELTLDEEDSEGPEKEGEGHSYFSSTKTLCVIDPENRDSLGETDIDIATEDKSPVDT

N#Cc1cccc(NC(=O)N2CC3(CCN(C(=O)c4ccco4)CC3)C2)c1
11.7%: max response [7, 11]
inactive: Potency [1] > 11.4 µM | activity change, negative = inhibition [2] -10.9% | activity, negative = inhibition [3] 19.7% | Potency [4] > 46 µM | Potency [5] | Potency [6] | activity change, negative = inhibition [7] 4.67% | outcome [8]
3.49%: max response [7, 10]

COCC(=O)N1CCC[C@@]2(CCN(C(=O)Nc3ccccc3)C2)C1
3.08%: max response [7, 10]
10.8%: max response [7, 11]
inactive: Potency [1] > 11.4 µM | activity change, negative = inhibition [2] -5.16% | activity, negative = inhibition [3] -3% | Potency [4] > 46 µM | Potency [5] | Potency [6] | activity change, negative = inhibition [7] 5.08% | outcome [8]

COc1ccc(C(=O)N2CCC3(CCN(CC(C)C)CC3)CC2)cc1
-10.1%: max response [7, 10]
-11.3%: max response [7, 11]
inactive: Potency [1] > 11.4 µM | activity change, negative = inhibition [2] -18% | activity, negative = inhibition [3] -2.75% | Potency [4] > 46 µM | Potency [5] | Potency [6] | activity change, negative = inhibition [7] -2.62% | outcome [8]

COc1ccccc1CN1CC2(CCN(C(=O)c3cccc(F)c3)CC2)C1
inactive: Potency [1] > 11.4 µM | activity change, negative = inhibition [2] -3.72% | activity, negative = inhibition [3] 0.108% | Potency [4] > 46 µM | Potency [5] | Potency [6] | activity change, negative = inhibition [7] 3.26% | outcome [8]
8.06%: max response [7, 10]
13.5%: max response [7, 11]

COc1ccccc1CN1CCC2(CC1)CCN(C(=O)c1ccncc1)CC2
-17.2%: max response [7, 11]
-18.4%: max response [7, 10]
inactive: Potency [1] > 11.4 µM | activity change, negative = inhibition [2] -13% | activity, negative = inhibition [3] 5.76% | Potency [4] > 46 µM | Potency [5] | Potency [6] | activity change, negative = inhibition [7] -0.0628% | outcome [8]

O=C(c1cnccn1)N1CCC2(CC1)CN(c1ncccn1)C2
6.2%: max response [7, 10]
inactive: Potency [1] > 11.4 µM | activity change, negative = inhibition [2] -12.2% | activity, negative = inhibition [3] 21.6% | Potency [4] > 46 µM | Potency [5] | Potency [6] | activity change, negative = inhibition [7] 6.01% | outcome [8]
15.3%: max response [7, 11]

COc1ccccc1CN1CC2(CCN(C(=O)c3cc(C(F)(F)F)cc(C(F)(F)F)c3)CC2)C1
inactive: Potency [1] > 11.4 µM | activity change, negative = inhibition [2] 1.43% | activity, negative = inhibition [3] 3.93% | Potency [4] > 46 µM | Potency [5] | activity change, negative = inhibition [7] -1.27% | outcome [8]
11.2%: max response [7, 10]
10.9%: max response [7, 11]

CS(=O)(=O)N1CCC2(CCCN(Cc3ccccc3)C2)CC1
10.5%: max response [7, 10]
13.7%: max response [7, 11]
inactive: Potency [1] > 11.4 µM | activity change, negative = inhibition [2] -13.8% | activity, negative = inhibition [3] -2.17% | Potency [4] > 46 µM | Potency [5] | Potency [6] | activity change, negative = inhibition [7] 0.839% | outcome [8]

CC(=O)N1CCC2(CCCN(c3ccncc3)C2)CC1
7.47%: max response [7, 11]
inactive: Potency [1] > 11.4 µM | activity change, negative = inhibition [2] -16.6% | activity, negative = inhibition [3] -5.29% | Potency [4] > 46 µM | Potency [5] | Potency [6] | activity change, negative = inhibition [7] 4.08% | outcome [8]
1.51%: max response [7, 10]

N#Cc1cccc(NC(=O)N2CC[C@@]3(CCCN(C(=O)c4cnccn4)C3)C2)c1
14.7%: max response [7, 10]
23.6%: max response [7, 11]
inactive: Potency [1] > 11.4 µM | activity change, negative = inhibition [2] -6.32% | activity, negative = inhibition [3] 3.28% | Potency [4] > 46 µM | Potency [5] | Potency [6] | activity change, negative = inhibition [7] 8.9% | outcome [8]

N#Cc1ccc(CN2CCCC3(CCN(C(=O)c4csnn4)CC3)C2)cc1
-8.04%: max response [7, 11]
-10.9%: max response [7, 10]
inactive: Potency [1] > 11.4 µM | activity change, negative = inhibition [2] -6.06% | activity, negative = inhibition [3] 1.34% | Potency [4] > 46 µM | Potency [5] | Potency [6] | activity change, negative = inhibition [7] -0.464% | outcome [8]

CS(=O)(=O)N1CCC2(CCCN(Cc3ccc(C#N)cc3)C2)CC1
-6.26%: max response [7, 11]
inactive: Potency [1] > 11.4 µM | activity change, negative = inhibition [2] -16.1% | activity, negative = inhibition [3] -15% | Potency [4] > 46 µM | Potency [5] | Potency [6] | activity change, negative = inhibition [7] 1.06% | outcome [8]
-8.06%: max response [7, 10]

N#Cc1ccc(CN2CCC3(CC2)CCN(C(=O)c2cccc(F)c2)CC3)cc1
7.59%: max response [7, 10]
inactive: Potency [1] > 11.4 µM | activity change, negative = inhibition [2] 3.84% | activity, negative = inhibition [3] 8.5% | Potency [4] > 46 µM | Potency [5] | Potency [6] | activity change, negative = inhibition [7] 1.66% | outcome [8]
9.63%: max response [7, 11]

O=C(c1cnccn1)N1CCC2(CCN(Cc3ccccc3)CC2)CC1
inactive: Potency [1] > 11.4 µM | activity change, negative = inhibition [2] 12.5% | activity, negative = inhibition [3] -1.26% | Potency [4] > 46 µM | Potency [5] | Potency [6] | activity change, negative = inhibition [7] 2.37% | outcome [8]
7.12%: max response [7, 10]
14.3%: max response [7, 11]

Cn1cccc1C(=O)N1CCC2(CCN(Cc3ccc(C#N)cc3)CC2)CC1
9.77%: max response [7, 11]
inactive: Potency [1] > 11.4 µM | activity change, negative = inhibition [2] 11.1% | activity, negative = inhibition [3] -2.38% | Potency [4] > 46 µM | Potency [5] | Potency [6] | activity change, negative = inhibition [7] 0.873% | outcome [8]
7.43%: max response [7, 10]

CS(=O)(=O)N1CCC2(CC1)CN(Cc1ccc(C#N)cc1)C2
inactive: Potency [1] > 11.4 µM | activity change, negative = inhibition [2] -16.8% | activity change, negative = inhibition [9] -16.5% | Potency [4] > 46 µM | Potency [5] | Potency [6] | activity change, negative = inhibition [7] 4.04% | outcome [8]
9.72%: max response [7, 10]
16.5%: max response [7, 11]
